Common to all, as to type: functional
For assay [1], the target named is Solute carrier family 2, facilitated glucose transporter member 1 (Homo sapiens) (UniProt P11166). The experiment in a line: ST_JUDE_LEISH: Cytotoxicity at 2uM final concentration against transgenic Leishmania Mexicana promastigotes LmGLUT1 that are glucose transport deficient and complemented with the human glucose transporter GLUT1. Activity is measured by DNA content using SYBR green in vitro.

For assay [2], the target named is Hexose transporter 1 (Plasmodium falciparum) (UniProt O97467). The assay is described as follows: ST_JUDE_LEISH: Cytotoxicity at 2uM final concentration against transgenic Leishmania Mexicana promastigotes LmPfHT that are glucose transport deficient and complemented with the Plasmodium falciparum hexose transporter. Activity is measured by DNA content using SYBR green in vitro.

Assay [3] deals with Glucose transporter (Leishmania mexicana) (UniProt O61059). The experiment in a line: ST_JUDE_LEISH: Cytotoxicity at 2uM final concentration against transgenic Leishmania Mexicana promastigotes LmGT2 that are glucose transport deficient and complemented with the L. Mexicana glucose transporter 2. Activity is measured by DNA content using SYBR green in vitro.

Consider 35 compounds from ChEMBL document CHEMBL3433997, “St. Jude Leishmania screening dataset” (2016).

Sequence of Solute carrier family 2, facilitated glucose transporter member 1 (Homo sapiens) (P11166 whole entry): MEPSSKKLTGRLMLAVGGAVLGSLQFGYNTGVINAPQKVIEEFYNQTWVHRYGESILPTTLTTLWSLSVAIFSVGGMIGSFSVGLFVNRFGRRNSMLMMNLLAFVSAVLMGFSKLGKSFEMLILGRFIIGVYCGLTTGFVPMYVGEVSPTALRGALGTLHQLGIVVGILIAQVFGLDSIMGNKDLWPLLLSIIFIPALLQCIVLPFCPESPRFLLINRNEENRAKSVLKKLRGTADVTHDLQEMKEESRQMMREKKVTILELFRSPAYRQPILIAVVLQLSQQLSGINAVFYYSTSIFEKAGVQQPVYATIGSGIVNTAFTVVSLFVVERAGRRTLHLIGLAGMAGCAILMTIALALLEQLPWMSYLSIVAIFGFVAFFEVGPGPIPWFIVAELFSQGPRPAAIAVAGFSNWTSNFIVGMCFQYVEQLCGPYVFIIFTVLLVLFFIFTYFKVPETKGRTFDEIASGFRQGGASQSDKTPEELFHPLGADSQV

As for `COc1cc(C)nc2ccc(NC(=O)c3ccc(C(=O)Nc4ccc5nc(C)cc(OC)c5c4)cc3)cc12`, the inhibition was -1.93% in assay [1], -1.5% in assay [2] and 1.25% in assay [3].
Taken in the same sequence, the figures for `CCn1nc(C(=O)NC2CCOc3ccccc32)c2ccccc2c1=O` (stereo not given) were -1.12%, -0.92% and -3.49%.
With `CS(=O)(=O)c1cccc(-c2cnc(N)c3cc(-c4ccc5c(c4)OCO5)ccc23)c1`, the inhibition in assay [1] was 8.59%; in assay [2], 8.33%; in assay [3] it was 7.36%.
Taken in the same sequence, the figures for `O=C(Nc1ccccc1)c1nn(CCCN2CCC(N3CCCC3)CC2)cc1-c1ccc(Cl)c(Cl)c1` were 2.06%, 0.39% and 0.89%.
As to `COc1cc(OC)cc(C(=O)Nc2nc(-c3ccc(NC(=O)c4ccccc4)cc3)cs2)c1`, the inhibition worked out at 16.3% in assay [1], 9.26% in assay [2] and 5.46% in assay [3].
The corresponding values for `COc1ccc2ncc(F)c([C@H](O)CN3CCC(NCc4ccc5c(c4)NC(=O)CS5)CC3)c2c1` are -1.54%, -0.25% and -1.73%.
The corresponding values for `COc1cc2nc(N3CCC(CNC(=O)c4ccc(-c5ccc(C#N)cc5C)cc4)CC3)nc(N)c2cc1OC` are 1.67%, 1.27% and 0.49%.
For `N#CCCN1CCN(Cc2cccc(-c3ccc(-c4nc5cc(F)ccc5[nH]4)cc3)c2)CC1`, the inhibition in assay [1] was 4.34%; in assay [2], 0.68%; in assay [3], 3.71%.
Consider `C[C@@H](Oc1cc(-n2cnc3ccc(OCC4CCN(S(C)(=O)=O)CC4)cc32)sc1C(N)=O)c1ccccc1C(F)(F)F`, for which the inhibition in assay [1] came out at 11.6%; in assay [2], 9.1%; in assay [3], 4.63%.
For `COc1ccc2nccc([C@@H](O)CN3CCC(NCCc4c[nH]c5ccccc45)CC3)c2c1`, the inhibition was found to be 9.59% in assay [1], 11% in assay [2] and 7.8% in assay [3].
The corresponding values for `O=C(/C=C/c1ccc(C(F)(F)F)cc1)NCCCCCN1CCN(C(=O)Nc2ccc(Cl)cc2)CC1` are 2.27%, 3.09% and 1.84%.
As for `Cc1cc(N2CC=CCC2)nc(NC(=N)Nc2ccc(Cl)cc2)n1`, the values for the inhibition in assay [1], in assay [2] and in assay [3] were 6.87%, 7.74% and 6.89%, respectively.
The corresponding values for `Cc1cc(C=C2SC(=Nc3ccccc3)N(C3CCCC3)C2=O)c(C)n1-c1ccc(Cl)cc1` are 0.96%, 0.85% and 1.29%.
Taken in the same sequence, the figures for `Cc1ccc(NC(=O)c2ccc3ncccc3c2)cc1OC1CCN(CCC(C)C)C1` (stereo not given) were 2.61%, 3.22% and 3.54%.
As to `O=C(Nc1cccc(-c2csc(-c3nc4ccccc4[nH]3)c2)c1)c1ccoc1`, the inhibition in assay [1] is 3.4%; in assay [2] it was 3.05%; in assay [3], 1.11%.
As for `CCc1c(C)c2ccc3c(c2oc1=O)CN(CCc1ccc(F)cc1)CO3`, the inhibition in assay [1] was determined as 6.07%; in assay [2] it was 6.16%; in assay [3] it was 5.28%.
Taken in the same sequence, the figures for `CCn1c(CN2CCC(C)CC2)nc2cc(NC(=O)c3cccs3)ccc21` were 9.93%, 9.8% and 12.5%.
Taken in the same sequence, the figures for `CC(C)(C)c1ccc(C(=O)Nc2ccc(NC(=O)c3ccc([N+](=O)[O-])o3)cc2)cc1` were 3.39%, 4.22% and 1.76%.
Taken in the same sequence, the figures for `COc1ccccc1Oc1c(N(C)S(=O)(=O)c2ccc(C(C)C)cc2)nc(C(F)(F)F)nc1N(C)S(=O)(=O)c1ccc(C(C)C)cc1` were 0.63%, 1.97% and 1%.
`COc1ccc(-c2ccc(NC(=O)c3ccc(C#N)cc3)cc2)cc1CN(C)CCN(C)C`: the inhibition in assay [1] stood at 6.36%; in assay [2], 4.84%; in assay [3], 1.19%.
The corresponding values for `COc1cc2nc(NCCCO)nc(Nc3ccc(Oc4ccccc4)cc3)c2cc1OC` are 6.51%, 6.09% and 4.69%.
With `CN1CCN(CC(=O)Nc2cccc(-c3cccc(-c4nc5cc(C(F)(F)F)ccc5[nH]4)c3)c2)CC1`, the inhibition in assay [1] came to 3.23%; in assay [2], 2.92%; in assay [3], 3.87%.
The corresponding values for `O=C(NCc1cccnc1)C(c1cc2ccccc2o1)N1CCN(C(c2ccccc2)c2ccccc2)CC1` (stereo not given) are 1.36%, 2.1% and 0.65%.
Taken in the same sequence, the figures for `CC(C)(C)C1=CC(=NNC(=O)c2ccncc2)C=C(C(C)(C)C)C1=O` were 11.8%, 14% and -0.13%.
Taken in the same sequence, the figures for `COc1cc2c(cc1N(C(C)C)S(=O)(=O)c1sc3ccc(Cl)cc3c1C)CCNCC2` were 43.3%, 10.2% and 3.21%.
Regarding `Cc1nc(C)c(-c2ccc(Oc3ccc(Cl)cc3)cc2)c(O)c1I`, the values for the inhibition in assay [1], in assay [2] and in assay [3] were 2.9%, 0.57% and 0.03%, respectively.
Turning to `Cc1ncccc1C(=O)Nc1ccc(-c2cccc(-c3nc4cccc(C)c4[nH]3)c2)cc1`, the values for the inhibition in assay [1], in assay [2] and in assay [3] were 0.98%, 0.96% and 3.38%, respectively.
On to `Cc1ccc(S(=O)(=O)N2CCN(C(=O)c3cc(-c4cccs4)n[nH]3)CC2)c(C)c1`, for which the inhibition is 2.83% in assay [1], 2.34% in assay [2] and -0.33% in assay [3].
As for `CC(C)n1cc(CN2CCCC(C(=O)Nc3cccc(-c4cc5ccccc5[nH]4)c3)C2)cn1` (stereo not given), the inhibition was 2.2% in assay [1], -0.11% in assay [2] and -0.59% in assay [3].
The corresponding values for `O=C(Nc1cc(F)cc(-c2cccnc2)c1)c1ccc2c(=O)n(Cc3ccccc3)cnc2c1` are 0.81%, 1.52% and -1.46%.
Taken in the same sequence, the figures for `O=S(=O)(c1ccc(OCc2ccc(Cl)cc2)cc1)c1cc2c(cc1OCc1ccccc1)CCN(C1CCC1)CC2` were 7.19%, 4.84% and 7.79%.
On to `N=C(N)NN=Cc1ccc2c(c1)Cc1ccccc1-2`, for which the inhibition in assay [1] was 8.82%; in assay [2], 8.08%; in assay [3], 6.46%.
Taken in the same sequence, the figures for `C=CCC(C)n1ncc2c3c(N)nc(N)nc3ccc21` (stereo not given) were 2.58%, -0.39% and -0.24%.
The corresponding values for `COCCN1CCN(Cc2ccc(-c3ccc(-c4nc5cc(F)ccc5[nH]4)cc3)cc2)CC1` are 6.74%, 3% and 0.87%.
Taken in the same sequence, the figures for `CCCCNCCOc1ccc(-c2nc(-c3ccccc3)c(-c3ccccc3)[nH]2)cc1` were 1.09%, -0.08% and 0.53%.

As usually defined, the inhibition is the change of the read-out against control, counted positive when it falls.
